S-ASM inh: inhibitors of human secretory acid sphingomyelinase. hit rate 0.006% among 340,000. AID 504937. Potency, µM (titrated, usually from 57.5 µM), for the others: top-dose activity change, negative = inhibition, most hits filed as inhibitors. P17405. placental ASM, HMU-PC fluorogenic substrate, 60 min; further: potency means the concentration at half of the fitted maximal effect
Target sequence (P17405 47-631 limits assumed): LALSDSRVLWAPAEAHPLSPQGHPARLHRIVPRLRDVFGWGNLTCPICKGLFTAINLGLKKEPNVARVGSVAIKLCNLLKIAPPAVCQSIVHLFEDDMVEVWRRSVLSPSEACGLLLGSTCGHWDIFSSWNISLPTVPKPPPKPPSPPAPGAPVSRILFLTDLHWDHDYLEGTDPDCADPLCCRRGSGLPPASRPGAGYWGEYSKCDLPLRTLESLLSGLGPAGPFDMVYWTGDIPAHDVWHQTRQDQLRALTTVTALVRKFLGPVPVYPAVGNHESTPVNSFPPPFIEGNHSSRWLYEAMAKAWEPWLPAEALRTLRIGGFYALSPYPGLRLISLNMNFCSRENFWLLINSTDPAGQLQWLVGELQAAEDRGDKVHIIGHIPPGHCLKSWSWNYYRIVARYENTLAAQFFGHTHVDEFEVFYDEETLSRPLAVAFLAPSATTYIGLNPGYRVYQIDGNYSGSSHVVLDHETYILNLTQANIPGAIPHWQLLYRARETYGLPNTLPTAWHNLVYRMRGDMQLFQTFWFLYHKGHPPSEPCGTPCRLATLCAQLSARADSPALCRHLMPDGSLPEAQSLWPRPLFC
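HMU-PC0 cleavage (9 uM final) by human placental ASM, 60 min at 37 °C following 10 min compound exposure at RT; stopped at pH 10, fluorescence Ex 386/Em 447 nm.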
TGFb SMAD3 inh: blocks TGF-b signaling; AID 588855; Potency, µM (titrated, usually from 46.1 µM), inactives show at the top dose activity, negative = inhibition, actives largely listed as inhibitors; HepG2 CAGA-GFP TGF-b/SMAD3 reporter, GFP fluorescence, 18 h; TGF-beta stimulated, 500 pg/mL final; hit rate 1.2% among 410,000; further: potency means the concentration at half of the fitted maximal effect; on the % scale 0 is the no-effect control and ±100 the full control effect; nearly all actives have a fitted effect of over 65% in size
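Smad-responsive CAGA-GFP expression was quantified in HEPG2 cells exposed to compounds and 500 pg/mL final TGF-beta for 18 h at 37 degrees C; unstimulated wells defined full inhibition.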
TDP1 cell CPT: growth inhibition of DT40 Tdp1-/-;hTDP1 cells with camptothecin (screen for TDP1 inhibitors); chicken DT40 Tdp1-/-;hTDP1 cells + 20 nM CPT, ATP luminescence, 48 h; AID 686979; Potency, µM (titrated, usually from 46.2 µM), for the others: at the highest dose activity change, negative = growth inhibition, usual class: inhibitors; hit rate 12% among 420,000; further: potency means the concentration at half of the fitted maximal effect; on the % scale 0 is the no-effect control and ±100 the full control effect; nearly all actives have a fitted effect of over 55% in size
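Cell growth measured by CellTiter-Glo luminescence after a minimum 48 h, 37 C compound exposure with 20 nM CPT in Tdp1-knockout DT40 cells stably expressing hTDP1, seeded 400/well; qHTS titration format.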
TDP1 cell noCPT: qHTS for Inhibitors of human tyrosyl-DNA phosphodiesterase 1 (TDP1): qHTS in cells in absence of CPT; hit rate 15% among 420,000; DT40 Tdp1-/- hTDP1 cells, no CPT, ATP luminescence, 48 h; Potency, µM (highest dose often 46.2 µM), for the others: at the highest dose activity change, negative = growth inhibition, actives largely listed as inhibitors; further: potency means the concentration at half of the fitted maximal effect; on the % scale 0 is the no-effect control and ±100 the full control effect; nearly all actives have a fitted effect of over 55% in size
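Growth kinetics read by CellTiter-Glo luminescence after ≥48 hr at 37 °C. Cells: DT40 Tdp1-/- stably carrying human TDP1, 400 per well, compound exposure in the absence of CPT (DMSO vehicle).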
IL-1B inflam inh: inhibitors of inflammasome signaling (IL-1 beta secretion). hit rate 4.7% among 360,000. activity change, % at 57.5 µM. THP-1 LPS/ATP IL-1B secretion, AlphaLISA, 16 h; hits give low values; in the data active means activity change below about -50%; inconclusive means mostly about -30% to -49%; further: on the % scale 0 is the no-effect control and ±100 the full control effect
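THP-1 cells pretreated 1 hr with compounds (up to 57.5 uM final), then stimulated with LPS (250 ng/mL final) plus ATP (1.25 mM final); secreted IL-1B measured by AlphaLISA after 16 hr, decreased signal indicating inhibition.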
HepG2 viability: kills HepG2 cells in TGF-b inhibitor counter-screen | HepG2 CAGA-GFP viability, ATP luminescence, 18 h | Potency, µM (highest dose often 46.1 µM), inactives show at the highest dose activity change, negative = cytotoxicity, usual class: cytotoxic | hit rate 0.76% among 410,000 | AID 588856; further: potency means the concentration at half of the fitted maximal effect
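CellTiter-Glo luminescence gave cytotoxicity after 18 hours at 37 degrees C. The cells were HepG2 CAGA-GFP in 1% FBS DMEM, stimulated with 500 pg/mL TGF-beta after compound addition. %Activity was normalised to no-cell wells (complete cell-killing) and DMSO (no toxicity), and curves were fitted and classified.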
Numbers without * were called inactive; ? = inconclusive; . = no result shown. Only some compounds are listed: those with a hit (about 19% of all), similar ones and a draw of the others. Unless noted, the call rests on the fitted dose curve; in most records, active means well fitted curve in the direction sought with a large enough effect; inconclusive means small, poorly fitted or top-dose-only effect, or another doubt; inactive means no such curve, though single readings can be large; an effect the other way counts as inactive or inconclusive.

SMILES	S-ASM inh	TGFb SMAD3 inh	TDP1 cell CPT	TDP1 cell noCPT	IL-1B inflam inh	HepG2 viability
[O-][n+]1c2ccccc2c2n1CCN=C2c1ccc(Cl)cc1	-6%	5%	-12%	-22%	15	-8%
CC(O)c1c(-c2ccccc2)nn(C)c1Cl (stereo not given)	-3%	1%	-2%	?	0	0%
CC[n+]1cccc(Br)c1	.	-5%	8%	-2%	.	-30%
C=CCN1C(=O)/C(=C2/Sc3ccc(OC)cc3N2CC)SC1=S	1%	46%	2%	-22%	16	1%
COc1ccccc1CNc1ncnc2c1cnn2-c1ccc(C)cc1	.	32%	-27%	-12%	.	-20%
COc1ccc(/C(=N/Nc2ncnc3ccccc23)C(=O)O)cc1	-23%	?	21µM*	?	45	-45%
CC(C)[C@@H]1CN=C(N)N1C[C@@H]1CCCN1C[C@H](C)N1C[C@@H](Cc2ccccc2)N(CCc2ccc(Cl)c(Cl)c2)C1=N	-7%	5%	?	?	-75*	-16%
O=C(NC(c1ccc2ccccc2n1)c1cccs1)C1CCN(Cc2cccc(C(F)(F)F)c2)CC1 (stereo not given)	.	?	7.3µM*	10µM*	-66*	-33%
Cc1ccc2nc3c(cc(C(N)=S)c(=N)n3CCCOC(C)C)c(=O)n2c1	98%	25%	16µM*	16µM*	-9	-40%
O=C(N/N=C/c1ccccn1)c1cc(-c2ccc(Cl)s2)[nH]n1	0%	?	23µM*	16µM*	-3	-29%
COc1cc(NC(=O)COc2cc(O)c3c(c2)OC(C)(C)CC3=O)cc(OC)c1	-16%	0%	16µM*	13µM*	-5	-26%
CCOC(=O)COc1ccc(S(=O)(=O)c2ccc(OCC(=O)OCC)cc2)cc1	1%	-4%	7%	-17%	-92*	13µM*
CCc1ccccc1N(CC)C(=O)c1cn(C)c(=O)c2cc(OC)c(OC)cc12	-3%	22%	-12%	?	0	-4%
c1cncc(OC2CCN(Cc3ccc4c(c3)CN(Cc3ccc5c(c3)OCCO5)CCO4)CC2)c1	.	.	?	16µM*	.	.
CC(Oc1ccccc1F)C(=O)NNC(=O)CC(C)c1ccccc1 (stereo not given)	2%	-16%	7%	-3%	0	0.89µM*
O=C(OCCN1CCOCC1)c1ccccc1Cl	0%	1%	-4%	-9%	3	6%
CC1(Cc2ccccc2C#N)C(=O)Nc2cc(-c3ccccc3Cl)ccc21 (stereo not given)	.	?	23µM*	?	-20	-29%
CC(=O)NC12CC3CC(C1)CC(C(=O)Oc1ccc(N(C)S(=O)(=O)c4cc(C)ccc4C)cc1)(C3)C2	-2%	2%	?	16µM*	-25	-10%
Cc1ccc(-n2nnc(-c3nsc(NC(=O)c4ccc(C)c(C)c4)n3)c2C)cc1	.	-7%	13µM*	13µM*	.	-12%
O=C(COc1ccccc1)Nc1ccc2nc(SCC(=O)N3CCOCC3)sc2c1	.	0%	18µM*	15µM*	.	-1%
CN(CCCC(=O)O)c1ccc(N=Nc2ccc([N+](=O)[O-])cc2)cc1	-11%	-3%	?	?	-12	-27%
Cn1c(SCC(=O)c2ccccc2)nnc1-c1ccncc1	-1%	2%	3%	-5%	-7	-7%
Cc1cccc(OCC(=O)Nc2ccc3nc(Nc4cccc(Cl)c4)cc(C)c3c2)c1	.	?	?	?	.	-49%
Cc1ccc2cc(/C=C3\N=C(c4ccccc4)OC3=O)c(N3CCOCC3)nc2c1	11%	?	?	18µM*	15	-1%
O=C(c1nn2c(C(F)(F)F)cc(-c3ccco3)nc2c1Br)N1CCCc2ccccc21	-2%	-18%	16µM*	12µM*	6	-5%
SMILES	S-ASM inh	TGFb SMAD3 inh	TDP1 cell CPT	TDP1 cell noCPT	IL-1B inflam inh	HepG2 viability
COc1cc(CN2C(=O)CC[C@@H]3CN(Cc4ccccn4)CC[C@@H]32)cc(OC)c1OC	.	.	3%	-23%	.	.
O=C(Nc1nc(-c2ccccn2)cs1)Nc1ccc(F)cc1F	5%	?	4.6µM*	2.9µM*	-83*	-4%
Cc1cccc(-n2cc(CN3CCCN(C=O)CC3)c(-c3cccc(F)c3)n2)c1	2%	-19%	?	?	-11	-31%
CCNS(=O)(=O)c1c(C)cc(C)c(N(C)S(=O)(=O)c2ccccc2)c1C	1%	-9%	-18%	?	-3	2%
CCN(CC)S(=O)(=O)c1ccc(NC(=O)[C@@H](NC(=O)c2cc(OC)cc(OC)c2)C(C)C)cc1	0%	4%	?	?	-27	-62%
Cc1ccc(S(=O)(=O)Nc2ccccc2N2CCOCC2)cc1	-2%	-13%	21µM*	?	64	0%
Cc1ccc(-c2csc(NC(=O)C3CSC4(C)CCC(=O)N34)n2)cc1 (stereo not given)	2%	?	-8%	-22%	13	3%
CCc1[nH]nc(C(=O)NC2CCCc3c2cnn3-c2cc(C)cc(C)c2)c1C (stereo not given)	0%	-30%	0%	?	-2	-4%
CCOCCOC(=O)c1ccc(NC(=O)/C=C/c2ccc(OC)c(OC)c2)cc1	.	?	26µM*	9.2µM*	.	-50%
N#CCCN(C(=O)COC(=O)c1ccc(S(=O)(=O)N2CCCC2)cc1)c1cccc(Cl)c1	1%	4%	8%	7%	62	-2%
COc1ccc(OC)c(C(O)c2ncc(-c3ccccc3Cl)[nH]2)c1 (stereo not given)	.	-9%	-110%	-42%	1	-4%
C(=N\Nc1nc2ccccc2[nH]1)/c1ccccn1	0%	?	?	21µM*	110	-83%
Nc1ccc2oc(-c3ccccc3Br)nc2c1	.	-4%	-5%	-24%	.	-17%
CCOc1ccc(CCNC(=O)COC(=O)CCc2cc(OC)c(OC)c(OC)c2)cc1OCC	1%	9%	-9%	-18%	-6	9%
